The campaign covered roughly 2,300 compounds. About 1,500 (65%) were called active. The set was probably picked from earlier hits. Not all results are given here. Values without a mark were called inactive. Rule as the data show it: active = inhibition above about 18%; inactive = the rest.
Biological target: Heat shock protein HSP 90-alpha (Homo sapiens) (UniProt P07900)
Test: inhibitors of HSP90 chaperone activity – cell lysate, luminescence, confirmation (AID 1846);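 also: 0% = vehicle wells and 100% = reference inhibitor wells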
Conditions: rabbit reticulocyte lysate, luciferase refolding luminescence, 3 h; at 5.9 µM; hits give high values

Question: With `O=C1CCC([N+](=O)[O-])C(c2ccccc2Br)N1` (stereo not given) as the molecule, how does the inhibition read?
Answer: -5.63%

Question: For `O=C(Nc1ccccc1C(=O)O)c1ccc(N2C(=O)C3CC=CCC3C2=O)cc1` (stereo not given), which inhibition is on record?
Answer: 25.4% (active)

Question: Which inhibition does the source give for `N#C/C=C\Oc1ccc(Cl)cc1N` here?
Answer: -1.37%

Question: Which inhibition does the source give for `Cc1ccc(-c2cn3cc(C)ccc3n2)cc1` here?
Answer: 90.3% (active)

Question: `Cc1sc2nc(CSCC(=O)Nc3c(Cl)cccc3Cl)[nH]c(=O)c2c1C` was tested. Which inhibition did it give?
Answer: -4.2%

Question: `COc1cc(C(=O)NN(CCC#N)C2=NS(=O)(=O)c3ccccc32)cc(OC)c1OC` was tested. Which inhibition did it give?
Answer: -4.73%

Question: With `C/C(=N\NC(=S)NC1CCCCC1)c1ccc(C)o1` as the molecule, how does the inhibition read?
Answer: 3.2%

Question: `C=CCN1CCN(C(=O)CCCc2ccccc2)CC1` was tested. Which inhibition did it give?
Answer: 52.5% (active)

Question: How did the inhibition turn out when `COc1ccc(-n2nnnc2-c2nc3ccccc3s2)cc1` was run?
Answer: 51.8% (active)

Question: `Clc1cccc(N=C2NN=C(c3ccc4c(c3)OCCO4)CS2)c1` was tested. Which inhibition did it give?
Answer: 41.5% (active)

Question: Which inhibition does the source give for `CCOc1ccc(C2NC(=S)NC3=C2CCc2ccccc23)cc1` (stereo not given) here?
Answer: 28.4% (active)

Question: With `CCOC(=O)c1nc(C)n(-c2ccc(Cl)cc2Cl)n1` as the molecule, how does the inhibition read?
Answer: 0.2%

Question: `CCOc1c(Br)cc(/C=C2\C(=O)N(CCC#N)N=C2C)cc1OC` was tested. Which inhibition did it give?
Answer: -11.9%

Question: `Cc1ccc2nc(-c3ccc(Br)cc3)cn2c1` was tested. Which inhibition did it give?
Answer: 82% (active)

Question: For `CCc1ccc2oc(-c3ccc(N)cc3)nc2c1`, which inhibition is on record?
Answer: 53.6% (active)

Question: `CSCCC(C(=O)NC1=NCCS1)N1C(=O)c2ccccc2C1=O` (stereo not given) was tested. Which inhibition did it give?
Answer: -7.1%

Question: With `CCN(CCCNC(=O)c1ccc2c(c1)NC(=O)CN2C)c1cccc(C)c1` as the molecule, how does the inhibition read?
Answer: 14.4%

Question: How did the inhibition turn out when `Cc1cnc(NC(=O)c2ccccn2)s1` was run?
Answer: 39.7% (active)

Question: `CCc1nc(SCC(=O)Nc2ccccc2OC)n[nH]1` was tested. Which inhibition did it give?
Answer: 1.4%

Question: How did the inhibition turn out when `COc1cc(CNC2CCCCC2)c(Br)cc1OC1CCCC1` was run?
Answer: 5.53%

Question: Which inhibition does the source give for `COc1ccc(Cl)cc1NC(=O)Cn1nc(-c2ccc(C)cc2)n(C)c1=S` here?
Answer: -3.4%

Question: `O=[N+]([O-])/C=C/c1ccc2c(ccn2Cc2ccccc2)c1` was tested. Which inhibition did it give?
Answer: 68.7% (active)

Question: With `c1ccc(-c2noc(-c3cccs3)n2)nc1` as the molecule, how does the inhibition read?
Answer: 43.7% (active)

Question: Which inhibition does the source give for `O=C(Nc1nc2ccccc2s1)c1ccc2c(c1)OCO2` here?
Answer: 57.7% (active)

Question: For `COC(=O)c1sc(NC(=O)c2csc3c2CCCC3)nc1C`, which inhibition is on record?
Answer: 12.5%

Question: Which inhibition does the source give for `COc1ccc(CNC(=O)/C(C#N)=C/c2cccc(OC)c2OC)cc1` here?
Answer: 18.9% (active)

Question: `CCCCOCCCNC(=O)c1ccccc1OCC` was tested. Which inhibition did it give?
Answer: -3.83%

Question: For `COc1ccc(Nc2ncnc3ccc(Br)cc23)c(OC)c1`, which inhibition is on record?
Answer: 54.7% (active)

Question: Which inhibition does the source give for `CC(C)CNC(=O)CC(NCC(C)C)C(=O)O` (stereo not given) here?
Answer: -4%

Question: How did the inhibition turn out when `c1ccc(-c2ccc3c(c2)NC(C2Nc4cc(-c5ccccc5)ccc4O2)O3)cc1` (stereo not given) was run?
Answer: 8.8%

Question: How did the inhibition turn out when `CCCCC(=O)Nc1nc(C)c(-c2csc(Nc3ccc(Cl)cc3)n2)s1` was run?
Answer: 7.3%

Question: For `COc1ccc(C(=O)Nc2ccccc2C(=O)N/N=C/c2ccccc2OC)cc1`, which inhibition is on record?
Answer: 74.7% (active)

Question: Which inhibition does the source give for `Cc1ccc(C(=O)O/N=C(\N)c2ccccn2)cc1Cl` here?
Answer: 29.5% (active)

Question: Which inhibition does the source give for `CCOC(=O)C1=C(c2ccc(OC)cc2)C(=O)c2ccccc2C1=O` here?
Answer: 95.3% (active)

Question: For `Cc1ccc2nc(/C(C#N)=C\c3ccc(OC(=O)c4cccs4)cc3)[nH]c2c1`, which inhibition is on record?
Answer: -11%

Question: Which inhibition does the source give for `Cc1cccc(C(=O)OC(C)CN2CCN(C)CC2)c1` (stereo not given) here?
Answer: 19.1% (active)

Question: For `Cc1cccc(NC(=O)/C=C/c2ccc3c(c2)OCO3)n1`, which inhibition is on record?
Answer: 40.6% (active)

Question: `O=C(Nc1ccc2c(c1)OCCO2)C1CCCN(c2ncccn2)C1` (stereo not given) was tested. Which inhibition did it give?
Answer: 34.1% (active)

Question: Which inhibition does the source give for `Clc1ccc2nc(CSc3ccccc3)cn2c1` here?
Answer: 57% (active)

Question: `Cc1cc(C(=O)COC(=O)C2CC2)c(C)n1-c1ccc(F)cc1` was tested. Which inhibition did it give?
Answer: 87.3% (active)

Question: Which inhibition does the source give for `CCc1ccc(Nc2ncc3c(n2)CC(c2ccco2)CC3=O)cc1` (stereo not given) here?
Answer: -4.8%

Question: `Cc1cccc(CCNC(=O)Cn2ncc3c([nH]c4ccc(C)cc43)c2=O)c1` was tested. Which inhibition did it give?
Answer: 5.53%

Question: `COCc1cc(=O)[nH]c2cc(NC(=O)C(F)(F)F)c(C)cc12` was tested. Which inhibition did it give?
Answer: -8.2%

Question: `Cc1ccc(C(=O)CSc2ccccc2C(=O)O)cc1` was tested. Which inhibition did it give?
Answer: 42.3% (active)

Question: For `COc1cccc(/C=C/c2ccc3ccccc3n2)c1OC(C)=O`, which inhibition is on record?
Answer: 72.3% (active)

Question: How did the inhibition turn out when `O=C(CSC(=S)N1CCOCC1)c1ccccc1` was run?
Answer: 57.6% (active)

Question: How did the inhibition turn out when `O=C(O)c1ccc(N=NN2CCOCC2)cc1` was run?
Answer: -8.5%

Question: How did the inhibition turn out when `Cc1nc2cc(NC(=O)Nc3cccc(F)c3)ccc2n1C` was run?
Answer: 40.5% (active)

Question: For `Cc1ccc(Nc2nc(-c3sc(NC(=O)c4ccccc4)nc3C)cs2)cc1`, which inhibition is on record?
Answer: 15.7%

Question: How did the inhibition turn out when `Cc1ccc(C(=O)COC(=O)c2cccc(N3C(=O)c4c(C)nc5ccccc5c4C3=O)c2)cc1C` was run?
Answer: 4.83%

Reference: PubChem BioAssay AID1846 (The Scripps Research Institute Molecular Screening Center, 2009)
